# Compound activity deposited in PubChem BioAssay by National Center for Advancing Translational Sciences (NCATS).
# GLS inhibitor – glutaminase GLS (human) inhibition; O94925; hit rate 0.21% among 410,000; Potency, µM (highest dose often 45.5 µM), inactives show at the top dose activity change, negative = inhibition, usual class: inhibitors; GLS enzymatic activity, qHTS titration; also: potency is read from the fitted curve at half-maximal effect; % is scaled to controls: 0 for no effect and ±100 for the full control effect
#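 Coupled fluorescence readout: glutamate oxidase/HRP/Amplex Red detect glutamate formed by hKGA from L-glutamine (1 mM solution added). Buffer 45 mM KH2PO4 pH 8.2, 0.02% Tween-20; reads at t0 and 30 min RT.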
# GLP-1R agonist – agonists of human GLP-1 receptor; HEK293 GLP-1R CRE-luciferase, luminescence, 4-6 h; cells express a hypersensitive GLP-1R form; P43220; hit rate 0.007% among 380,000; AID 624172; Potency, µM (series often up to 45.6 µM), for inactives: at the highest dose activation, usual class: activators; also: potency is read from the fitted curve at half-maximal effect; % of control where 0% means no effect
# KCNH2 3.1 block – blocks the human KCNH2 3.1 channel isoform | AID 720553 | hit rate 0.95% among 340,000 | U2OS KCNH2 3.1, thallium flux FluxOr; active compounds read low | activity change, % (tested at about 1.8 µM);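 active = maximum activity change below -70%; inconclusive = maximum activity change from -70% to -50%; inactive = maximum activity change above -50%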;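 also: thallium influx rate constant from kinetic fluorescence after stimulation buffer; % is scaled to controls: 0 for no effect and ±100 for the full control effect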
#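 Normalized rate constant (relative to positive and negative DMSO controls) derived from a 2 min kinetic fluorescence read after stimulation; U2OS cells expressing the 3.1 isoform via virus at 1.77 x 10^8 /mL.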
# KCNH2 WT inh – KCNH2 (human, wildtype) channel inhibition; Q12809; U2OS, BacMam KCNH2, thallium flux FluxOr; active compounds read low; activity change, % at 1.84 µM; hit rate 0.37% among 340,000; AID 720551;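 active = maximum activity change below -70%; inconclusive = maximum activity change between -70% and -50%; inactive = maximum activity change above -50%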; also: % is scaled to controls: 0 for no effect and ±100 for the full control effect
#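 U2OS cells were transduced with wild-type KCNH2 virus (2.03 x 10^8 / mL) for 4 h at room temperature, then cultured overnight at 37 C. Thallium flux was read with FluxOr dye. Rate constants were normalized to DMSO controls.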
# GLP-1R inv ag – inverse agonists of human GLP-1 receptor. HEK293 GLP-1R CRE-luciferase, luminescence, 24 h; GLP-1R form is constitutively active. Potency, µM (highest dose often 38.3 µM), without a hit: at the top dose activity change, negative = inhibition, usual class: inhibitors. hit rate 1.6% among 410,000; also: potency is read from the fitted curve at half-maximal effect; % is scaled to controls: 0 for no effect and ±100 for the full control effect; nearly all actives have a fitted effect of over 55% in size
#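 Readout was luciferase luminescence, measured 12 min after detection reagent at room temperature. Beforehand, GLP-1R reporter HEK293 cells had sat 12 h, then received compounds for 24 hr at 37 deg C.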
# GLP1R cytotox – cytotoxic in the GLP-1 receptor inverse agonist counter-screen | HEK293 cAMP-luciferase reporter cells, luminescence, 24 h | Potency, µM (doses to about 38.3 µM), for the others: at the top dose activity change, negative = inhibition, most hits filed as inhibitors | hit rate 0.13% among 410,000 | AID 624418;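 also: loss of luciferase light is scored as toxicity; potency is read from the fitted curve at half-maximal effect; % is scaled to controls: 0 for no effect and ±100 for the full control effect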
#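 1536-well qHTS counterscreen of the MLSMR; 200 cells/uL, 12 h pre-incubation, 23 nL cpd, 24 h at 37 deg C 5% CO2, luciferase detection reagent, 12 min RT, luminescence. Inhibition = undesired.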
# An asterisk follows results filed as active; u = inconclusive; x = not tested or not shown; ! = not active in a repeat. Only some compounds are listed: those with a hit (about 2.8% of all), similar ones and a draw of the others. Unless noted, calls follow the shape of the dose curve; as a rule, active = well fitted curve in the direction sought with a large enough effect; inconclusive = small, poorly fitted or top-dose-only effect, or another doubt; inactive = no such curve, though single readings can be large; an effect the other way counts as inactive or inconclusive.
SMILES,GLS inhibitor,GLP-1R agonist,KCNH2 3.1 block,KCNH2 WT inh,GLP-1R inv ag,GLP1R cytotox
Cc1c(C)c2ccc(OCC(=O)Nc3ccccn3)c(C)c2oc1=O,5%,-5%,-9,-49,10µM*,19%
COc1ccc(CNC(=O)CN2CCC(C(=O)c3ccc(OC)cc3)CC2)cc1,9%,-6%,-10,20,10µM*,u
CCC12C(=O)C(CC)(C(c3ccccc3)=C1c1ccccc1)[C@@H]1C(=O)N(c3ccccc3)C(=O)C12 (some centres undefined),-8%,4%,-8,19,3.2µM*,3%
Cn1nc(C(C)(C)C)c([N+](=O)[O-])c1C(=O)Nc1ccc(Br)cc1,-10%,1%,-17,1,2.8µM*,-6%
CCOC(=O)C1=C(C)NC(C)=C(C(=O)OC)C1c1ccco1 (centres undefined),-8%,9%,9,-10,3%,-13%
Cc1ccc(C(=O)N2CCN(c3ccc(NC(=S)NC(=O)c4cccs4)cc3)CC2)cc1,27%,7%,-1,-33,8.9µM*,-8%
COc1ccc(S(=O)(=O)Cc2ccc(C(=O)O)o2)cc1,-1%,0%,18,-26,1%,u
O=C(CCCCCNC(=O)N1CCn2c1nc1ccccc12)N[C@@H](Cc1ccccc1)C(=O)O,8%,-2%,-5,3,9%,1%
COc1ccccc1NC(=O)CSc1nnc(C2CCCCC2)n1C,-4%,11%,-6,-19,-21%,3%
O=C(Nc1ccc(Cl)c(S(=O)(=O)N2CCOCC2)c1)c1cc2ccccc2oc1=O,-1%,0%,7,-17,13%,0%
COc1ccc(NC(=O)NCCCN2CCN(c3cc(C)ccc3C)CC2)cc1,24%,-3%,-92*,39,u,4%
COc1ccc(N2CCN(C(=O)Nc3cccc(C(F)(F)F)c3)CC2)cc1,14%,6%,-19,2,10µM*,4%
Cc1ccc(-n2nnc(-c3nccs3)n2)cc1,-5%,-8%,x,x,2.8µM*,9%
O=C(N/N=C/c1cc(Br)cc(Cl)c1O)c1ccc2c(c1)OCO2,6%,4%,-8,2,2.5µM*,u
O=C(Nc1ccn(CCCN2CCN(c3ccccc3)CC2)c(=O)n1)OCc1ccccc1,0%,6%,-72*,42,5%,-3%
CC1CCCCN1CCCNC(=O)c1cc(Sc2cccc(Cl)c2)nc2ccccc12 (centres undefined),-8%,x,x,x,-9%,-12%
CC(C)Oc1ccc(Br)cc1/C=N\NC(N)=S,-3%,0%,2,-3,3.2µM*,2.5µM*
COc1ccc(Cc2nnc(NN)[nH]c2=O)cc1OC,22µM*,0%,-5,0,-22%,-6%
COCCN1CN(S(=O)(=O)c2ccccc2)c2nc3ccccc3nc21,5%,5%,-8,-1,7%,1%
O=C(c1ccc(F)cc1)N1CCOCC1,-9%,-4%,-7,0,29%,5%
O=C(NCc1ccco1)c1ccc2c(c1)N(Cc1ccc(F)cc1)C(=O)c1ccccc1S2(=O)=O,-6%,x,x,x,u,-16%
COc1ccc(CC(=O)NCC2CCCN(Cc3ccc(OC(F)(F)F)cc3)C2)cc1 (centres undefined),-10%,21%,-41,34,10µM*,-1%
Cc1ccc(CCNC(=O)c2ccc3c(c2)N(Cc2cccc(Cl)c2)C(=O)c2ccccc2S3(=O)=O)cc1,-1%,x,x,x,u,-6%
CCCCCCCNC1=CC(=O)CC(c2ccccc2)C1 (centres undefined),-3%,7%,u,-19,11µM*,-26%
CCN(CC)c1ccc(N=C2C=CC(=O)C=C2NC(C)=O)cc1,11µM*,5%,9,3,-4%,u
SMILES,GLS inhibitor,GLP-1R agonist,KCNH2 3.1 block,KCNH2 WT inh,GLP-1R inv ag,GLP1R cytotox
Cc1cc(C)c(CN2CCN(CCCn3ccc(NC(=O)OCc4ccccc4)nc3=O)CC2)c(C)c1,13%,2%,-82*,-44,-11%,-7%
CCc1ccc(-c2nc(CN3CCC(C(=O)NCCN(CC)c4ccccc4)CC3)c(C)o2)cc1,14%,-1%,-112*,-32,u,-18%
Cc1cc(N2C3CCC2CC(O)(c2ccc(F)cc2)C3)nc(-c2ccccc2)n1 (centres undefined),3%,-4%,-72*,11,u,-24%
O=C1CCC(/C=C/c2ccccc2)=NN1Cc1ccc(Cl)c(Cl)c1,-1%,7%,x,27,0%,10%
Cc1c(NC(=O)c2ccc(S(=O)(=O)Nc3ccccc3F)cc2)c(=O)n(-c2ccccc2)n1C,-10%,6%,10,-15,14%,12%
CC(C)(C)c1cc(/C=N/O)cc(C(C)(C)C)c1O,5%,-8%,12,4,10µM*,-10%
CCCCn1c(=O)nc2n(-c3ccc(F)cc3)c3ccccc3cc-2c1=O,1%,x,x,x,14%,-5%
O=C(Nc1ccc(S(=O)(=O)Nc2ncccn2)cc1)c1ccc(Cl)c([N+](=O)[O-])c1,0%,-6%,6,34,5%,18%
Cc1cccc(-c2nc(CN3CCCC(C(=O)NC4CCC(C)CC4)C3)c(C)o2)c1 (centres undefined),-3%,7%,-26,10,1%,4%
O=C(CN1CCC(n2nnc3cc(F)ccc32)CC1)NC1CC1,3%,2%,-8,-2,0%,0%
COc1ccc(CCNC(=O)CN2C(=O)NC3(CCCCC3C)C2=O)cc1 (centres undefined),-4%,7%,0,0,-2%,-7%
CC(C)OCC(O)CN1CCC(Cc2ccccc2)CC1 (centres undefined),-2%,-4%,2,33,-4%,0%
